# From PubChem BioAssay (NCATS)
# Results filed as inconclusive are left out. Activity calls are given as the source filed them. Calls follow the shape of the dose curve; as a rule, active = well fitted curve in the direction sought with a large enough effect; inconclusive = small, poorly fitted or top-dose-only effect, or another doubt; inactive = no such curve, though single readings can be large; an effect the other way counts as inactive or inconclusive.
# What was measured:
# [1] = Quantitative High-Throughput drug screen in 47 multiple myeloma cell lines against the NCATS MIPE library collection: Karpas620_DSMZ cell viability assay (AID 1918959); conditions: Karpas620 myeloma viability, CellTiter-Glo ATP luminescence, 48 h; series mostly up to 45.8 µM; also: nearly all actives have a fitted effect of over 30% in size; also: potency is read from the fitted curve at half-maximal effect
# Procedure, shortened: (§1)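 Relative luminescence from CellTiter-Glo served as the viability signal, referenced to DMSO-treated (100%) and cell-free medium (0%) controls. Treatment lasted 48 hours at 37C with 500 cells per well.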
# [2] = Quantitative High-Throughput drug screen in 47 multiple myeloma cell lines against the NCATS MIPE library collection: Karpas417_ECACC cell viability assay (AID 1918961); conditions: Karpas417 myeloma viability, CellTiter-Glo ATP luminescence, 48 h; viability (% of DMSO): at 45.8 µM (top of the series); also: potency is read from the fitted curve at half-maximal effect
# Procedure, shortened: as §1
# [3] = Quantitative High-Throughput drug screen in 47 multiple myeloma cell lines against the NCATS MIPE library collection: INA6_PLB cell viability assay (AID 1918965; also: potency is read from the fitted curve at half-maximal effect; nearly all actives have a fitted effect of over 55% in size); conditions: INA6 myeloma viability, CellTiter-Glo ATP luminescence, 48 h; series mostly up to 45.8 µM
# Procedure, shortened: as §1
# [4] = Quantitative High-Throughput drug screen in 47 multiple myeloma cell lines against the NCATS MIPE library collection: H1112_PLB cell viability assay (AID 1918967; also: nearly all actives have a fitted effect of over 30% in size); conditions: H1112 myeloma cells viability, ATP luminescence, 48 h; series mostly up to 45.8 µM
# Procedure, shortened: (§2)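 Viability readout: CellTiter-Glo luminescence following 5 min room-temperature incubation with reagent. Prior exposure: 48 h, 37C, humidified 5% CO2, 500 cells per well.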
# [5] = Quantitative High-Throughput drug screen in 47 multiple myeloma cell lines against the NCATS MIPE library collection: KMS27_JCRB cell viability assay (AID 1918970); conditions: KMS27 myeloma cells, CellTiter-Glo ATP viability, 48 h; series mostly up to 45.8 µM; also: nearly all actives have a fitted effect of over 30% in size; also: potency is read from the fitted curve at half-maximal effect
# Procedure, shortened: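 ATP-based viability (CellTiter-Glo luminescence) is measured in cells treated 48 h with approved and investigational drugs at 37 °C. Controls are DMSO-only wells for full viability and media-only wells for none.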
# [6] = Quantitative High-Throughput drug screen in 47 multiple myeloma cell lines against the NCATS MIPE library collection: MMM1_PLB cell viability assay (AID 1918976); conditions: MMM1 myeloma cells viability, CellTiter-Glo, 48 h; series mostly up to 45.8 µM; also: potency is read from the fitted curve at half-maximal effect; nearly all actives have a fitted effect of over 35% in size
# Procedure, shortened: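 Readout: median RLU from CellTiter-Glo after 5 min at room temperature. Preceding step was 48 h drug treatment of 500 cells/well at 37 °C, 5% CO2, with DMSO-only and media-only control wells.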
# [7] = Quantitative High-Throughput drug screen in 47 multiple myeloma cell lines against the NCATS MIPE library collection: KMM1_JCRB cell viability assay (AID 1918960); conditions: KMM1 myeloma viability, CellTiter-Glo ATP luminescence, 48 h; series mostly up to 45.8 µM; also: nearly all actives have a fitted effect of over 30% in size; also: potency is read from the fitted curve at half-maximal effect
# Procedure, shortened: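 500 cells/well; MIPE 4.0 library pinned in; 48 h, 37 °C, 5% CO2; CellTiter-Glo ATP luminescence. Controls: DMSO = 100% viability, medium only = 0%.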
# [8] = Quantitative High-Throughput drug screen in 47 multiple myeloma cell lines against the NCATS MIPE library collection: JIM3_ECACC cell viability assay (AID 1918963; also: nearly all actives have a fitted effect of over 35% in size; also: potency is read from the fitted curve at half-maximal effect); conditions: JIM3 myeloma viability, CellTiter-Glo ATP, 48 h; series mostly up to 45.8 µM
# Procedure, shortened: as §1
# [9] = Quantitative High-Throughput drug screen in 47 multiple myeloma cell lines against the NCATS MIPE library collection: JJN3_DSMZ cell viability assay (AID 1918966; also: nearly all actives have a fitted effect of over 50% in size); conditions: JJN3 myeloma cells viability, CellTiter-Glo ATP, 48 h; series mostly up to 45.8 µM
# Procedure, shortened: as §2
# [10] = Quantitative High-Throughput drug screen in 47 multiple myeloma cell lines against the NCATS MIPE library collection: Karpas25_ECACC cell viability assay (AID 1918968; also: nearly all actives have a fitted effect of over 35% in size); conditions: Karpas25 myeloma viability, CellTiter-Glo ATP, 48 h; series mostly up to 45.8 µM
# Procedure, shortened: as §2
# [11] = Quantitative High-Throughput drug screen in 47 multiple myeloma cell lines against the NCATS MIPE library collection: KMS12BM_JCRB cell viability assay (AID 1918971); conditions: KMS12BM myeloma viability, CellTiter-Glo ATP, 48 h; series mostly up to 45.8 µM; also: potency is read from the fitted curve at half-maximal effect; nearly all actives have a fitted effect of over 35% in size
# Procedure, shortened: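 CellTiter-Glo luminescence (ATP) after 48 h compound exposure, 37C/5% CO2; 500 cells/well; MIPE 4.0 approved/investigational drugs pinned in; DMSO = 100%, media only = 0% viability.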
smiles,measurement,setting,value
CCOC(CN1C(=O)[C@](CC(=O)Nc2ccc(C)cc2)(NC(=O)Nc2ccc(C)cc2)c2ccccc21)OCC,Potency,[1],16.6 µM (active)
same,Potency,[2],16.6 µM (active)
same,Potency,[3],23.5 µM (active)
same,Potency,[4],inactive
same,Potency,[5],26.4 µM (active)
same,Potency,[6],23.5 µM (active)
Cc1c[nH]c(C=C2C(=O)Nc3ccccc32)c1CCC(=O)O,Potency,[1],inactive
same,Potency,[7],18.7 µM (active)
O=c1ccn([C@@H]2O[C@H](CO)[C@H](O)[C@H]2O)c(=O)[nH]1,Potency,[1],inactive
same,Potency,[7],inactive
same,Potency,[8],inactive
same,Potency,[9],inactive
same,Potency,[4],inactive
same,Potency,[10],inactive
same,Potency,[5],inactive
same,Potency,[11],11.8 µM (active)
same,Potency,[6],8.33 µM (active)
NC(=O)c1cccc2[nH]c(-c3ccc([C@H]4CCCN4)cc3F)nc12,Potency,[8],14.8 µM (active)
same,Potency,[3],14.8 µM (active)
same,Potency,[5],23.5 µM (active)
